Results on 21 molecules are retold here after PubChem BioAssay (Tox21).

Unmarked numbers belong to inactive results. Results filed as inconclusive are left out. Active and inactive are the calls of the source. Unless noted, calls come from the whole dose curve; as a rule, active = well fitted curve in the direction sought with a large enough effect in the repeat runs; inconclusive = weak or mixed curves; inactive = no such curve, though single readings can be large; an effect the other way counts as inactive or inconclusive.

For experiment [1], the target named is Progesterone receptor (Homo sapiens) (UniProt P06401). The experiment in a line: qHTS assay to identify small molecule agonists of the progesterone receptor (PR) signaling pathway (AID 1346784; calls by dose curve; note: nearly all actives have a fitted effect of over 30% in size). In outline:
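Beta-lactamase reporter read-out: after 16 hr compound treatment at 37C and a further 2 hr at room temperature with LiveBLAzer B/G FRET substrate, fluorescence was measured in PR-UAS-bla HEK 293T cells grown in 2% charcoal-stripped serum.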
Background: In qHTS, concentration-response curves come from the screen itself.

For experiment [2] the target is unchanged. The experiment in a line: qHTS assay to identify small molecule antagonists of the progesterone receptor (PR) signaling pathway (AID 1346795; active = well fitted inhibition curve with a large enough effect in the signal ratio in the repeat runs, not every such curve was filed as active; the % refers to the signal ratio; note: potency is the fitted concentration of half-maximal effect). In outline: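 Read-out is fluorescence from the LiveBLAzer B/G FRET substrate, cleaved by a UAS-controlled beta-lactamase in PR-UAS-bla HEK293T cells after 16 hr exposure to compound plus 1 nM promegestone (final), followed by 2 hr at room temperature.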

Experiment [3] can be described thus: qHTS assay to identify small molecule antagonists of the progesterone receptor (PR) signaling pathway - cell viability counter screen (AID 1346798). Note: nearly all actives have a fitted effect of over 50% in size. Note: potency is the fitted concentration of half-maximal effect. In outline:
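HEK293T PR-UAS-bla, 2% charcoal-stripped FBS; 4 hr pre-plate; cpd + R5020, 16 h 37C; LiveBLAzer read first; then CellTiter-Glo 30 min RT, luminescence.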

Experiment [4] in a line: qHTS assay to identify small molecule agonists of the progesterone receptor (PR) signaling pathway - cell viability counter screen (AID 1346799; calls by dose curve; note: nearly all actives have a fitted effect of over 45% in size; note: potency is the fitted concentration of half-maximal effect). In outline:
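Luminescence from CellTiter-Glo, added after the beta-lactamase FRET read in the same wells, gave cytotoxicity in PR-UAS-bla HEK293T cells treated with compounds for 16 hr at 37C.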

A short description of experiment [5]: qHTS assay to identify small molecule agonists of the TGF-beta/Smad signaling pathway - cell viability counter screen (AID 1346829). Note: nearly all actives have a fitted effect of over 45% in size. Note: potency is the fitted concentration of half-maximal effect. In outline:
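Luminescence from CellTiter-Glo, read after a 30 min room-temperature incubation, gives cell viability of SBE-bla HEK 293T cells treated 5 hr with compounds at 37 C.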

Experiment [6] can be described thus: qHTS assay to identify small molecule agonists of the TGF-beta/Smad signaling pathway (AID 1346859; active = well fitted activation curve with a large enough effect in the signal ratio in the repeat runs, not every such curve was filed as active; the % refers to the signal ratio; note: series mostly up to about 77 µM). In outline: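 SBE-bla HEK 293T, 4,000 cells/well, plated o/n; cpd in DMSO, 5 hr, 37 C/5% CO2; B/G FRET substrate 2 hr RT; ex 405, em 460/530 nm.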
Experiment [7] deals with Thyrotropin-releasing hormone receptor (Homo sapiens) (UniProt P34981). The experiment in a line: qHTS assay to identify small molecule antagonists of the thyrotropin-releasing hormone receptor (TRHR) signaling pathway (AID 1346877; active = well fitted inhibition curve with a large enough effect in the repeat runs, not every such curve was filed as active; note: series mostly up to about 51 µM). In a few lines: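 Human TRHR in HEK293 cells; inhibition of the intracellular calcium rise triggered by 1 nM TRH was followed by fluorescence over 3 min. Compounds were run at 15 concentrations, three replicates each.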
Sequence of Thyrotropin-releasing hormone receptor (Homo sapiens) (P34981 whole entry, looked up): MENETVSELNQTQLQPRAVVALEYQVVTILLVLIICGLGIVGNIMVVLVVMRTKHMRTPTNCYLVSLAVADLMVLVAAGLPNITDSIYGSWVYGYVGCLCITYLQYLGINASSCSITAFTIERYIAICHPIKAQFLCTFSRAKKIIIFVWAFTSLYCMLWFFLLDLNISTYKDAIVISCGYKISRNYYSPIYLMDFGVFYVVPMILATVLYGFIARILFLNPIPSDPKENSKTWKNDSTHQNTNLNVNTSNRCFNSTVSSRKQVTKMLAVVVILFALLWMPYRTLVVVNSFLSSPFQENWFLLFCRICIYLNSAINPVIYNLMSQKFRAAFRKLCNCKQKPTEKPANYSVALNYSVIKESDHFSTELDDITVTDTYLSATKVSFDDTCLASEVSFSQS

The target is the same in experiment [8]. The experiment in a line: qHTS assay to identify small molecule agonists of the thyrotropin-releasing hormone receptor (TRHR) signaling pathway (AID 1346891; calls by dose curve; note: series mostly up to about 58 µM). In outline: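 Intracellular calcium rise, read as fluorescence every second for 3 min, served as the agonist signal in dye-loaded HEK293 cells expressing TRHR; each compound ran at 15 concentrations in triplicate.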

A short description of experiment [9]: qHTS assay to identify small molecule antagonists of the TGF-beta/Smad signaling pathway - cell viability counter screen (AID 1346824). Note: nearly all actives have a fitted effect of over 50% in size. Note: potency is the fitted concentration of half-maximal effect. In outline: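 SBE-bla HEK 293T cells were plated overnight at 37 C, then given compounds in DMSO plus TGF-beta1 (added as 0.25 ng/mL solution) for 5 hr. After the bla read, CellTiter-Glo was added to the same wells and luminescence read after 30 min at room temperature.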

A short description of experiment [10]: Human pregnane X receptor (PXR) small molecule agonists, qHTS cell viability counter screen (AID 1346977). Note: nearly all actives have a fitted effect of over 50% in size. Note: potency is the fitted concentration of half-maximal effect. In a few lines:
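PXR-Luc HepG2, 2,000 cells/well, 5% charcoal-stripped FBS; 5hr settle; cpd 24hr, 37C/5% CO2; CellTiter-Fluor at 23hr, read 1hr later (fluorescence).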
% is set by controls: 0 for no effect and ±100 for the full control effect.

Sequence of Progesterone receptor (Homo sapiens) (P06401 whole entry, looked up): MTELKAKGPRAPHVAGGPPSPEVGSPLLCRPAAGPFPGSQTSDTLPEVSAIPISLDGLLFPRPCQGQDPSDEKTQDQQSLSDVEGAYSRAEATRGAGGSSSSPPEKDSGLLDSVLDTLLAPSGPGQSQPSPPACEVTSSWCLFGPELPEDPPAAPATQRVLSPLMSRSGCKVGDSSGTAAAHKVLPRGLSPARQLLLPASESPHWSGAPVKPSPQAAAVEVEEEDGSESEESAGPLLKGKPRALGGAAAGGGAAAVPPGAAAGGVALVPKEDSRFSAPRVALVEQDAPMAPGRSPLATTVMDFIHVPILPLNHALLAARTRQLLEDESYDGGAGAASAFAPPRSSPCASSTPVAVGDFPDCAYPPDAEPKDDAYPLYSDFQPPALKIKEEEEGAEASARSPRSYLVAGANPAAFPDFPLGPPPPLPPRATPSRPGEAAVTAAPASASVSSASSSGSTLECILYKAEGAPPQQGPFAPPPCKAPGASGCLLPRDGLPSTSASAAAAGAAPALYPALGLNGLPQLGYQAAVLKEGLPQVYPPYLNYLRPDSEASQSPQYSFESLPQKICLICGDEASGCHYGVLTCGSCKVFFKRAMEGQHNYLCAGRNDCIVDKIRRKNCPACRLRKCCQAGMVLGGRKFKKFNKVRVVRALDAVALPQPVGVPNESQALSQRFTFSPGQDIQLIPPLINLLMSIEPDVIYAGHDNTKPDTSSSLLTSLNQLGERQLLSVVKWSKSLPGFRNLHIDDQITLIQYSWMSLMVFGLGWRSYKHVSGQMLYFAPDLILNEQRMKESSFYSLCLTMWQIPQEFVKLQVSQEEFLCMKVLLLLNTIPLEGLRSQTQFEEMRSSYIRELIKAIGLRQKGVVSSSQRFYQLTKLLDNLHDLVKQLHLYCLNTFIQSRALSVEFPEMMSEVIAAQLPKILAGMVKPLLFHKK

Consider `Nc1ccc2cc(S(=O)(=O)O)cc(O)c2c1N=Nc1ccccc1C(F)(F)F`, for which the Potency result in [1], in experiment [2], in [3], in experiment [4], in experiment [5] and in experiment [6] was “inactive” throughout. For the same molecule, the Potency result in experiment [7] and in [8] was “inactive” each time.
In the case of `CCCCCCCCCCC=O`, the Potency entry in experiment [1], in [2], in experiment [3], in [4], in experiment [9] and in experiment [5] was “inactive” each time. For the same molecule, the Potency result in experiment [6], in [7], in experiment [8] and in [10] was “inactive” throughout.
Turning to `C[n+]1cc2c3c(ccc2c2ccc4cc5c(cc4c21)OCO5)OCO3`, the activation is -18.8% [at 19 µM] in experiment [1] and 2.25% [at 11.8 µM] in experiment [8]. Further, the Potency was 2.59 µM (active) in experiment [2]; 3.66 µM (active) in experiment [3]; 3.26 µM (active) in [4]; 4.65 µM (active) in experiment [9]; 6.57 µM (active) in experiment [5]. The activity, negative = inhibition in experiment [7] is 3.07% [at 10.5 µM].
In the case of `CCN(Cc1cccnc1)C(=O)c1cccc(Cl)c1[C@]1(C)C(=O)N(Cc2ccc(OC)cc2OC)c2ccc(Cl)cc21`, the Potency entry in [1], in experiment [3], in [4], in [9], in [5] and in experiment [7] was “inactive” each time. In experiment [8], the Potency entry was “inactive”. For the same molecule, the Potency is 16.1 µM (active) in experiment [2] and 25.5 µM (active) in [10].
For `c1ccc(CSCc2ccccc2)cc1`, the Potency result in experiment [1], in experiment [2], in [3], in experiment [4], in experiment [9] and in experiment [6] was “inactive” in each case. For the same molecule, the Potency entry in [7] and in [8] was “inactive” each time.
For the molecule `CC1=NC(C)OC1C` (stereo unspecified), the Potency entry in [1], in experiment [2], in [3], in experiment [4], in experiment [9] and in experiment [5] was “inactive” in each case. Further, the Potency result in experiment [6], in experiment [7], in [8] and in [10] was “inactive” throughout.
As to `COc1cc(/C=C/C(=O)O[C@H]2CC[C@]34C[C@]35CC[C@]3(C)[C@@H]([C@H](C)CCC=C(C)C)CC[C@@]3(C)[C@@H]5CC[C@H]4C2(C)C)ccc1O`, the Potency entry in experiment [1], in experiment [2], in experiment [3], in [4], in [9] and in experiment [5] was “inactive” each time. Further, the Potency result in experiment [6], in experiment [7], in experiment [8] and in experiment [10] was “inactive” in each case.
`CSc1cnc(C)cn1`: the Potency result in experiment [1], in experiment [2], in experiment [3], in [4], in experiment [9] and in experiment [5] was “inactive” throughout. Besides, the Potency result in experiment [6], in experiment [7] and in experiment [8] was “inactive” throughout.
With `COC(=O)c1cc(Cl)ccc1OC`, the Potency entry in experiment [1], in experiment [2], in experiment [3], in [4], in experiment [9] and in [5] was “inactive” each time. The Potency entry in [6], in experiment [7] and in experiment [8] was “inactive” in each case.
For the molecule `CCCCN(CCCC)C(=O)N(CCCC)CCCC`, the Potency entry in [1], in [2], in experiment [3], in [4], in [9] and in experiment [5] was “inactive” throughout. The Potency result in [6] is “inactive”.
As for `NC(=O)NS(=O)(=O)c1ccc(N)cc1`, the Potency entry in [1], in [2], in experiment [3], in [4], in [9] and in experiment [6] was “inactive” throughout. In addition, the Potency result in experiment [7], in experiment [8] and in experiment [10] was “inactive” throughout.
For the molecule `Cc1ccc(O)c(C(C)(C)C)c1`, the Potency result in [1], in [2], in [3], in experiment [4], in experiment [9] and in experiment [5] was “inactive” in each case. Also, the Potency entry in experiment [6] and in experiment [10] was “inactive” throughout.
`CNC(=O)c1ccccc1`: the Potency entry in experiment [1], in experiment [2], in experiment [3], in [4], in experiment [9] and in experiment [5] was “inactive” in each case. The Potency result in [6], in experiment [7], in experiment [8] and in experiment [10] was “inactive” in each case.
For `O=C(O)c1ccc(Cl)c(Cl)c1`, the Potency entry in [1], in [2], in [3], in [4], in [9] and in experiment [5] was “inactive” throughout. For the same molecule, the Potency result in experiment [6] and in [10] was “inactive” each time.
Regarding `CCCCCCCCCCCCCCCS(=O)(=O)Oc1ccccc1`, the Potency result in [1], in [2], in [3], in [4], in [9] and in experiment [5] was “inactive” throughout. Further, the Potency result in experiment [6], in [7], in experiment [8] and in experiment [10] was “inactive” throughout.
Consider `O=C(N/N=C/c1ccccc1O)c1ccncc1`, for which the Potency result in experiment [1], in experiment [9], in [6], in experiment [7], in experiment [8] and in experiment [10] was “inactive” each time. Moreover, the Potency in experiment [2] was 10.6 µM (active).
As to `CCC1OCC(COc2ccc(Oc3ccccc3)cc2)O1` (stereo unspecified), the Potency result in [1], in experiment [9], in experiment [5], in experiment [6], in [7] and in [8] was “inactive” each time. Also, the Potency in [2] was 54.5 µM (active).
For `Cc1c(C)c2c(c(C)c1O)CCC(C)(COc1ccc(CC3SC(=O)NC3=O)cc1)O2` (stereo unspecified), the Potency result in experiment [1], in [9], in experiment [6], in experiment [7] and in experiment [8] was “inactive” in each case. Further, the Potency in experiment [2] is 18.8 µM (active).
With `CCCCCCCCOc1ccccc1C(=O)Nc1ccc(C(=O)OCC[N+](C)(CC)CC)cc1`, the Potency result in [1], in experiment [2], in [9], in experiment [5], in experiment [6] and in [7] was “inactive” each time. The Potency result in [8] and in experiment [10] was “inactive” throughout. Moreover, the Potency in experiment [3] was 29.8 µM (active).
For `Clc1ccc(C(Cn2ccnc2)OCc2ccc(Sc3ccccc3)cc2)c(Cl)c1` (stereo unspecified), the Potency entry in [1], in experiment [4], in experiment [9], in experiment [5], in experiment [6] and in experiment [7] was “inactive” throughout. In experiment [8], the Potency result is “inactive”. Moreover, in experiment [2], the Potency is 29.8 µM (active).
For `Oc1c(Cl)cc(Cl)c2cccnc12`, the Potency entry in [1], in experiment [9], in experiment [5], in [7] and in [8] was “inactive” throughout. Also, the Potency in experiment [2] was 0.841 µM (active).
